{"source": "PubChem BioAssay AID1014", "about": "(NMMLSC, 2008)", "test": "quorum sensing inhibitors in bacterial reporter, SAR follow-up, flow cytometry, SAR analogs (AID 1014);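 further: Staphylococcus aureus RN6390 with RNAIII-GFP reporter stimulated by AIP; bacteria incubated with compound for 3 hours at 37 °C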", "conditions": "at 20 µM, stronger effect = higher value; inhibition of percent positive cells: flow cytometry fluorescence, measured here: percent reporter-positive cells", "note": "Active and inactive are the calls of the source. No stated cut-off is given here; in the data, active means inhibition of mean fluorescence above about 33%; inactive means the rest."}
{"smiles": "O=C(NCC(c1cccnc1)N1CCN(c2ccc(F)cc2)CC1)c1ccc(F)cc1", "note": "(stereo not given)", "values": [{"measurement": "inhibition of mean fluorescence", "result": "-11.6% (inactive)"}, {"measurement": "inhibition of percent positive cells", "result": -0.2, "unit": "%"}]}
{"smiles": "Cc1ccccc1C(=O)N1CCC(C(=O)Nc2ccc3c(c2)OCO3)CC1", "values": [{"measurement": "inhibition of mean fluorescence", "result": "-8.8% (inactive)"}, {"measurement": "inhibition of percent positive cells", "result": -0.4, "unit": "%"}]}
{"smiles": "CN=C1NC(=O)CC(C(=O)Nc2ccc3ccccc3c2)S1", "note": "(stereo not given)", "values": [{"measurement": "inhibition of mean fluorescence", "result": "-1.7% (inactive)"}, {"measurement": "inhibition of percent positive cells", "result": -0.3, "unit": "%"}]}
{"smiles": "Cc1ccc(C)c(Nc2c(F)c(F)c(F)c(F)c2C(=O)O)c1", "values": [{"measurement": "inhibition of mean fluorescence", "result": "2.3% (inactive)"}, {"measurement": "inhibition of percent positive cells", "result": -1.9, "unit": "%"}]}
{"smiles": "Cc1c(Nc2c(C(=O)O)cc([N+](=O)[O-])cc2[N+](=O)[O-])c(=O)n(-c2ccccc2)n1C", "values": [{"measurement": "inhibition of mean fluorescence", "result": "-3.7% (inactive)"}, {"measurement": "inhibition of percent positive cells", "result": -0.4, "unit": "%"}]}
{"smiles": "CC1CCN(C(=O)c2oc3ccccc3c2NC(=O)c2ccc3c(c2)OCO3)CC1", "values": [{"measurement": "inhibition of mean fluorescence", "result": "25.2% (inactive)"}, {"measurement": "inhibition of percent positive cells", "result": -0.2, "unit": "%"}]}
{"smiles": "O=C(NCCN1CCN(c2ccccc2)CC1)c1ccccc1F", "values": [{"measurement": "inhibition of mean fluorescence", "result": "-12.3% (inactive)"}, {"measurement": "inhibition of percent positive cells", "result": -1.5, "unit": "%"}]}
{"smiles": "O=CN1CCN(C(C(=O)NC2CCCC2)c2cc3c(cc2[N+](=O)[O-])OCO3)CC1", "note": "(stereo not given)", "values": [{"measurement": "inhibition of mean fluorescence", "result": "-8.7% (inactive)"}, {"measurement": "inhibition of percent positive cells", "result": -0.6, "unit": "%"}]}
{"smiles": "CCOc1ccc(Nc2nc3c(S(=O)(=O)c4ccc(Br)cc4)nnn3c3ccccc23)cc1", "values": [{"measurement": "inhibition of mean fluorescence", "result": "-22.8% (inactive)"}, {"measurement": "inhibition of percent positive cells", "result": -0.3, "unit": "%"}]}
{"smiles": "Cc1cc(C)cc(Nc2nc3c(S(=O)(=O)c4ccccc4)nnn3c3ccccc23)c1", "values": [{"measurement": "inhibition of mean fluorescence", "result": "0.4% (inactive)"}, {"measurement": "inhibition of percent positive cells", "result": 0.1, "unit": "%"}]}
{"smiles": "CCc1ccc(Nc2nc3c(S(=O)(=O)c4ccc(C(C)(C)C)cc4)nnn3c3ccccc23)cc1", "values": [{"measurement": "inhibition of mean fluorescence", "result": "3.7% (inactive)"}, {"measurement": "inhibition of percent positive cells", "result": -0.1, "unit": "%"}]}
{"smiles": "COc1ccc(Nc2nc3c(S(=O)(=O)c4ccc(C)cc4)nnn3c3ccccc23)cc1", "values": [{"measurement": "inhibition of mean fluorescence", "result": "4.9% (inactive)"}, {"measurement": "inhibition of percent positive cells", "result": -0.8, "unit": "%"}]}
{"smiles": "CCc1c(C(=O)c2ccc(C)cc2)oc2ccc3c(C)cc(=O)oc3c12", "values": [{"measurement": "inhibition of mean fluorescence", "result": "10.8% (inactive)"}, {"measurement": "inhibition of percent positive cells", "result": -0.1, "unit": "%"}]}
{"smiles": "Cc1cc(C)nc(Nc2ccc(Br)cc2C(=O)O)n1", "values": [{"measurement": "inhibition of mean fluorescence", "result": "17.1% (inactive)"}, {"measurement": "inhibition of percent positive cells", "result": 0.6, "unit": "%"}]}
{"smiles": "CC1CC(C)CN(C(C(=O)Nc2ccc(C(C)C)cc2)c2ccc3c(c2)OCO3)C1", "note": "(stereo not given)", "values": [{"measurement": "inhibition of mean fluorescence", "result": "19.3% (inactive)"}, {"measurement": "inhibition of percent positive cells", "result": -1.5, "unit": "%"}]}
{"smiles": "COc1c(F)c(F)c(C(=O)O)c(Nc2cc(C)cc(C)c2)c1F", "values": [{"measurement": "inhibition of mean fluorescence", "result": "-29.1% (inactive)"}, {"measurement": "inhibition of percent positive cells", "result": -2, "unit": "%"}]}
{"smiles": "Cc1ccc(NC(=O)CN2CCN(Cc3ccc4c(c3)OCO4)CC2)cc1", "values": [{"measurement": "inhibition of mean fluorescence", "result": "-30.1% (inactive)"}, {"measurement": "inhibition of percent positive cells", "result": -0.8, "unit": "%"}]}
{"smiles": "N#Cc1c(NC(=O)c2cc3ccccc3c(=O)o2)sc2c1CCCCCC2", "values": [{"measurement": "inhibition of mean fluorescence", "result": "-18.3% (inactive)"}, {"measurement": "inhibition of percent positive cells", "result": 0.2, "unit": "%"}]}
{"smiles": "CC(C)(C)c1ccc(S(=O)(=O)c2n[nH]n3c2nc(=O)c2ccccc23)cc1", "values": [{"measurement": "inhibition of mean fluorescence", "result": "13.3% (inactive)"}, {"measurement": "inhibition of percent positive cells", "result": -1.8, "unit": "%"}]}
{"smiles": "CCOC(=O)c1c(-c2cc(Br)c(OC)c(Br)c2)oc2ccc(O)cc12", "values": [{"measurement": "inhibition of mean fluorescence", "result": "-2.7% (inactive)"}, {"measurement": "inhibition of percent positive cells", "result": -0.6, "unit": "%"}]}
{"smiles": "COc1ccc(C(=O)NCC(c2cccnc2)N2CCN(c3ccc(F)cc3)CC2)cc1OC", "note": "(stereo not given)", "values": [{"measurement": "inhibition of mean fluorescence", "result": "3.4% (inactive)"}, {"measurement": "inhibition of percent positive cells", "result": 0, "unit": "%"}]}
{"smiles": "O=C(NC1CCCC1)C(c1cc2c(cc1[N+](=O)[O-])OCO2)N1CCC(Cc2ccccc2)CC1", "note": "(stereo not given)", "values": [{"measurement": "inhibition of mean fluorescence", "result": "4.9% (inactive)"}, {"measurement": "inhibition of percent positive cells", "result": -0.6, "unit": "%"}]}
{"smiles": "CCOc1ccc(Nc2nc3c(S(=O)(=O)c4ccccc4)nnn3c3ccccc23)cc1", "values": [{"measurement": "inhibition of mean fluorescence", "result": "-16.3% (inactive)"}, {"measurement": "inhibition of percent positive cells", "result": -0.2, "unit": "%"}]}
{"smiles": "COc1ccc(S(=O)(=O)c2nnn3c2nc(Nc2cccc(C)c2)c2ccccc23)cc1", "values": [{"measurement": "inhibition of mean fluorescence", "result": "-7.2% (inactive)"}, {"measurement": "inhibition of percent positive cells", "result": 0.1, "unit": "%"}]}
{"smiles": "O=C(O)c1ccccc1Nc1cccc2c1C(=O)c1ccccc1C2=O", "values": [{"measurement": "inhibition of mean fluorescence", "result": "58.7% (active)"}, {"measurement": "inhibition of percent positive cells", "result": 10, "unit": "%"}]}
{"smiles": "COc1ccc(Nc2nc3c(S(=O)(=O)c4ccc(C)cc4)nnn3c3ccsc23)cc1", "values": [{"measurement": "inhibition of mean fluorescence", "result": "-6.2% (inactive)"}, {"measurement": "inhibition of percent positive cells", "result": -0.3, "unit": "%"}]}
{"smiles": "O=C(NCC(c1cccnc1)N1CCN(c2ccccc2F)CC1)C1CCCCC1", "note": "(stereo not given)", "values": [{"measurement": "inhibition of mean fluorescence", "result": "-12.9% (inactive)"}, {"measurement": "inhibition of percent positive cells", "result": -0.1, "unit": "%"}]}
{"smiles": "O=C(O)c1ccccc1NC(c1ccccc1)c1ccc(Cl)cc1", "note": "(stereo not given)", "values": [{"measurement": "inhibition of mean fluorescence", "result": "59.8% (active)"}, {"measurement": "inhibition of percent positive cells", "result": 0.2, "unit": "%"}]}
{"smiles": "CC(C)c1ccc(S(=O)(=O)c2n[nH]n3c2nc(=O)c2ccccc23)cc1", "values": [{"measurement": "inhibition of mean fluorescence", "result": "80.5% (active)"}, {"measurement": "inhibition of percent positive cells", "result": 22.1, "unit": "%"}]}
{"smiles": "COc1cccc(-n2cc(C(=O)N=C3NC(=O)CS3)c3ccccc3c2=O)c1", "values": [{"measurement": "inhibition of mean fluorescence", "result": "-5.7% (inactive)"}, {"measurement": "inhibition of percent positive cells", "result": 0, "unit": "%"}]}
{"smiles": "CC(=O)c1cc2c(cc1NC(=O)CN1CCOCC1)OCO2", "values": [{"measurement": "inhibition of mean fluorescence", "result": "-26.1% (inactive)"}, {"measurement": "inhibition of percent positive cells", "result": -1, "unit": "%"}]}
{"smiles": "O=C(NCC(c1cccnc1)N1CCN(c2ccccc2)CC1)c1cccs1", "note": "(stereo not given)", "values": [{"measurement": "inhibition of mean fluorescence", "result": "47.7% (active)"}, {"measurement": "inhibition of percent positive cells", "result": 1.1, "unit": "%"}]}
{"smiles": "COc1ccc(CC(=O)Nc2oc(-c3ccccc3)c(-c3ccccc3)c2C#N)cc1", "values": [{"measurement": "inhibition of mean fluorescence", "result": "42.6% (active)"}, {"measurement": "inhibition of percent positive cells", "result": 1.3, "unit": "%"}]}
{"smiles": "CCN1CCN(C(CNC(=O)c2ccc(F)cc2)c2cccnc2)CC1", "note": "(stereo not given)", "values": [{"measurement": "inhibition of mean fluorescence", "result": "-8.8% (inactive)"}, {"measurement": "inhibition of percent positive cells", "result": -0.6, "unit": "%"}]}
{"smiles": "COc1ccc(NC(=O)C(c2cc3c(cc2[N+](=O)[O-])OCO3)N2CCCC(C)C2)cc1", "note": "(stereo not given)", "values": [{"measurement": "inhibition of mean fluorescence", "result": "29.6% (inactive)"}, {"measurement": "inhibition of percent positive cells", "result": -0.9, "unit": "%"}]}
